Laboratory results taken from PubChem BioAssay (EPA / NIEHS).
Where a structure was tested more than once in an assay, its records may differ in their call. The source made the active and inactive calls. How the source made its calls: active means hit-call score of the fitted dose curve at least 0.9, where 1 is the maximum; inactive means score below 0.9.

Assay: CCTE_Shafer_MEA_acute_spike_number: CCTE's Neural Acute Assay for Total Number of Spikes, Shafer Lab (AID 2284008);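 on AC50: curve fitted for decrease in spike count so AC50 reflects inhibitors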
Protocol: CCTE_Shafer_MEA_acute assay is conducted using Axion Biosystems 48 well microelectrode array (MEA) plates and Maestro recording system. Each well of the MEA plate contains a grid of 16 microelectrodes embedded in the culture surface. Electrically active cells, such as neurons, can be cultured over the electrodes, and electrical activity in these cells can be recorded extracellularly. The spontaneous firing of neurons is captured from each electrode on a microsecond timescale providing both temporally and spatially precise data. […] The CCTE_Shafer_MEA_acute assay uses primary cultures of rat cortical neurons. As these cultures mature over time, neural networks develop functional activity and form cohesive networks in which electrical activity can be highly coordinated. Baseline 40-minute recordings are made on days post-plating 13 or 15, followed by a secondary 40-minute recording after chemical exposure.CCTE_Shafer_MEA_acute_spike_number is a component of the CCTE_Shafer_MEA_acute assay. It measures the total number of spikes (action potential firings) in a 40-minute recording in a microelectrode array (MEA) using Axion Biosystems Maestro 768 channel amplifier with the AxIS adaptive spike detector. The recordings before and after chemical treatment are used to calculate a percent change in the spike number in each well. Data from the assay component CCTE_Shafer_MEA_acute_spike_number was analyzed into 1 assay endpoint. This assay endpoint, CCTE_Shafer_MEA_acute_spike_number, was analyzed in the negative analysis fitting direction relative to DMSO as the negative control and baseline of activity. Using a type of functional reporter, gain or loss-of-signal activity can be used to understand electrical activity.
Spontaneous activity in the cortical cultures was recorded using an Axion Biosystems Maestro 768 channel amplifier and Axion Integrated Studios (AxIS) v1.8 (or later) software. The amplifier recorded from all channels simultaneously (gain = 1200 x; sampling rate = 12.5 kHz/channel): raw signals were filtered with a Butterworth band-pass filter (300-5000 Hz), which filters out slower local field potentials leaving only fast potentials, i.e., "spikes", arising from extracellular currents associated with action potentials (Pine 2006; Wheeler and Nam 2011). On-line spike detection of filtered signals was conducted with the AxIS adaptive spike detector, using a threshold of 8x the root mean squared (rms) noise on each channel. Any electrodes with rms noise levels greater than 5 uV were grounded (e.g., no data were recorded). Once grounded, an electrode was grounded for the duration of the experiment. All recordings were conducted at 37 C. Wells were deemed usable if on the day of the exposure >/= 10 electrodes were active (defined as >/= 5 spikes/min). On DIV 13 or 15, a minimum of three wells from one cortical culture preparation were treated with each compound (0.03-40 uM). Prior to recording baseline activity, each mwMEA plate was placed in the Maestro at 37 C and allowed to sit for 20 min while firing rates stabilized. Baseline activity (40 min) was recorded before the addition of each compound. An additional 40 min of spontaneous activity was recorded in the presence of each compound. Changes in network parameters relative to baseline were assessed following compound treatment.
In the case of CC1(C)[C@@H](C=C(Cl)Cl)[C@@H]1C(=O)O[C@@H](C#N)c1ccc(F)c(Oc2ccccc2)c1, the AC50 was 2960 nM (active). In the case of CC1(C)[C@H](C=C(Cl)Cl)[C@@H]1C(=O)O[C@@H](C#N)c1cccc(Oc2ccccc2)c1, the outcome was “inactive”. For O=c1c2ccccc2c(=O)c2c1cc(Cl)c1[nH]c3c([nH]c12)c(Cl)cc1c(=O)c2ccccc2c(=O)c13, the outcome was “inactive”. For CC1(C)[C@H](C(=O)O[C@H](C#N)c2cccc(Oc3ccccc3)c2)[C@@H]1C=C(Br)Br, the AC50 was 1620 nM (active). For c1cc[n+]2c(c1)-c1cccc[n+]1CC2, the outcome was “inactive”. With Oc1ccc(C2(c3ccc(O)cc3)c3ccccc3-c3ccccc32)cc1 the AC50 was 8.82 nM (active). With Cc1ccc(OP(=O)(Oc2ccc(C)cc2)Oc2ccc(C)cc2)cc1 (tested in a mixture with another compound) the AC50 was 4200 nM (active). In the case of [Cd+2].[Cl-].[Cl-], the outcome was “inactive”. In the case of CP(=O)(O)CCC(N)C(=O)O (stereo unspecified), the outcome was “inactive”. In the case of COc1ccc(CO)cc1, the outcome was “inactive”. In the case of O=C(O)CNCP(=O)(O)O, the outcome was “inactive”. In the case of O=[N+]([O-])O, the outcome was “inactive” and the AC50 was 88.6 nM (active). In the case of CCCC[N+](CCCC)(CCCC)CCCC, the AC50 was 4.44 nM (active). For CP(=O)(O)CC[C@H](N)C(=O)O, the outcome was “inactive”. With C#CCN(C)[C@H](C)Cc1ccccc1 the outcome was “inactive”.
